# Measured values: PubChem BioAssay AID1578 (Sanford-Burnham Center for Chemical Genomics, 2009)
# The campaign covered roughly 290,000 compounds. About 3,000 (1%) were called active. For the sample, actives were picked, then their nearest neighbours and some compounds at random. Values without a mark were called inactive. Cut-off read from the data, not from the text of the source: active = inhibition mostly above about 36% (no sharp cut-off); inactive = mostly below about 34%.
# Experiment: NOD1 signaling inhibitors, primary screen, cell-based, luminescence, uHTS (AID 1578);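 note: HEK-293T reporter cells stimulated with the NOD1 agonist gamma-tri-DAP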
# Conditions: NOD1-driven NF-kB luciferase reporter cells, at 4 µM, stronger effect = higher value
row,Compound,inhibition
1,CSc1ccccc1C(=O)Nc1cccc(N(C)S(C)(=O)=O)c1,-8.4%
2,CC1CCCCN1C(=O)C(=O)c1cn(CC(=O)N2CCCCCC2)c2ccccc12 (stereo not given),-20.8%
3,Cc1ccc(NCc2ccncc2)c(Br)c1,63.7% (active)
4,Cc1ccc2c(Cl)cc(Cl)c(OCC(=O)N(C(C)C)C(C)C)c2n1,-3.8%
5,O=[N+]([O-])c1ccc(N2CCN(Cc3cccc([N+](=O)[O-])c3)CC2)cc1,11.9%
6,CCn1c(SCC(=O)N/N=C/c2ccccc2OCC(=O)O)nnc1-c1ccc(C(C)(C)C)cc1,86.7% (active)
7,O=C(CCCn1cnc2ccccc2c1=O)Nc1ccccc1F,-9.5%
8,O/N=C/c1ccccc1Oc1ccc(Cl)cc1,72.6% (active)
9,COc1cc(Cl)cc(/C=C/c2ccc3cccc(O)c3n2)c1OC,8.1%
10,CCn1cc(/C=N/NC(=O)c2cc3c(ccc4ccccc43)o2)c2ccccc21,32%
11,O=C(CCCN1C(=O)/C(=C/c2ccccc2Cl)SC1=S)N1CCCC1,18.8%
12,COc1ccc(NC(=O)Nc2nnc(-c3cccs3)s2)cc1,-3%
13,COc1ccc(-n2ncc3c(N4CCC(C)CC4)ncnc32)cc1,-5.4%
14,CCOC(=O)C1CCN(C(=O)COC(=O)COc2ccc(Cl)cc2)CC1,-16%
15,O=C(Nc1nc2ccccc2s1)c1ccc([N+](=O)[O-])o1,6.5%
16,COCc1cc(N2CCOCC2)nc(SCc2ccc(Cl)cc2)n1,52.1% (active)
17,CCN(CC(=O)NC1CCS(=O)(=O)C1)S(=O)(=O)c1ccc(C)cc1C (stereo not given),-12%
18,O=[N+]([O-])c1cc(CN2CCCC2)c2cccnc2c1O,2.2%
19,Cc1ccc(/C=C2/CCc3c([nH]c4ccccc34)C2=O)cc1,-61.5%
20,CC(=O)Nc1cccc(CP(=O)(c2ccccc2)c2ccccc2)c1,-3.5%
21,Cc1ccc(S(=O)(=O)c2cc3c(=O)n4ccccc4nc3n(C)c2=N)cc1C,-7.1%
22,CC(=O)NC1CC2CCC(C1)N2Cc1ccc(C)cc1 (stereo not given),-106%
23,CCC(=O)Nc1cc2nn(-c3ccc(OC)cc3)nc2cc1C,-20%
24,C/C(=N\Nc1ncc(Cl)cc1Cl)c1ccccn1,103% (active)
25,CC(C)CC(=O)NC(C)C(c1cccs1)N1CCOCC1 (stereo not given),-10.9%

row,Compound,inhibition
1,CC(=O)Nc1ccc2sc(C)nc2c1,-14.2%
2,COc1ccc(S(=O)(=O)Nc2c(NC3CCCCC3)c3ccccc3oc2=O)cc1OC,-7.5%
3,Cc1ccc(NC(=O)CN2C(=O)S/C(=C\c3ccc(C(=O)O)cc3)C2=O)cc1,-12.7%
4,CCCCN1CN(Cc2ccccc2)CNC1=S,-16.8%
5,CC(=O)Nc1nc(-c2ccc3c(c2)OCO3)cs1,1.1%
6,COc1ccccc1-c1cc(C(=O)Nc2ccccc2SC)no1,-10%
7,CCN1CCN(Cc2ccc(NC(=O)c3ccc(C)c(NC(=O)c4cccc(-c5cn[nH]c(=O)c5)c4)c3)cc2C(F)(F)F)CC1,72% (active)
8,O=C(Oc1ccc2ccc(=O)oc2c1)c1ccc([N+](=O)[O-])cc1,-9.4%
9,COCCn1nnnc1C(c1ccccn1)N1CCN(c2cc(Cl)ccc2C)CC1 (stereo not given),-10.8%
10,COc1ccccc1-c1nc(C#N)c(N2CCN(c3ccccc3)CC2)o1,-2.9%
11,COc1ccc(OCc2ccc(C(=O)O)cc2)cc1,-70.3%
12,Cc1ccc2c(c1)C(c1ccc(F)cc1)N(C(=O)c1ccc(S(=O)(=O)N(C)C)cc1)CC(=O)N2 (stereo not given),3.7%
13,COc1ccc(N2CCN(S(=O)(=O)c3ccc4c(c3)NC(=O)C(C)C(=O)N4)CC2)cc1 (stereo not given),-0.5%
14,COc1ccc(CN2CCN(Cc3c[nH]c4ccccc34)CC2CCO)cc1C (stereo not given),-1.8%
15,C=CCOC(=O)c1sc(NC(=O)c2ccc(OC)cc2)nc1C,-27.6%
16,CN1c2ccsc2/C(=N/Nc2ccc(F)cc2)CS1(=O)=O,-1.7%
17,COC(=O)C1(CCSC)NC(c2ccco2)C2C(=O)N(C)C(=O)C21 (stereo not given),-7.2%
18,O=C(O)CSc1ncnc2sc(-c3ccccc3)cc12,-16.7%
19,CC1(C)CC(=O)c2c(O)cc(O)cc2O1,-18.9%
20,CSc1ccccc1C(=O)Nc1nc2ccccc2[nH]1,-46.1%
21,Cc1cccc(NC(=O)CSC2=NN3CCCC(=O)N=C3S2)c1C,7.2%
22,Cc1ccc(F)cc1CNC(=O)c1cc(COc2ccc3ncccc3c2)on1,59.8% (active)
23,O=C(CCS(=O)(=O)Cc1ccccc1)Nc1nncs1,103% (active)
24,Cc1cc(-c2nc3cccnc3s2)ccc1NS(=O)(=O)c1ccc2c(c1)OCCO2,-4%
25,CC1CC(C)CN(c2ncnc3c2cnn3-c2ccc(Cl)cc2)C1 (stereo not given),1.3%

row,Compound,inhibition
1,C/C(=N\NC(=O)c1cccc(Br)c1)c1cccc(NC(=O)c2ccc(C)o2)c1,-55.5%
2,Cc1nn(C)c(Cl)c1NC(=O)OCc1ccccc1,-9.7%
3,CCN(CC)S(=O)(=O)c1ccc(OC)c(NC(=O)CSc2cc(C)ccc2C)c1,-19.1%
4,COCC1CCN(Cc2cn[nH]c2-c2cc3ccccc3o2)C1 (stereo not given),-18.7%
5,Cc1nc(-c2nc(-c3c(C(=O)NN)noc3C)cs2)cs1,-35.9%
6,Cc1nnnn1/C(=C\c1ccccc1)C(=O)OCC(=O)NC(C)(C)C,91.3% (active)
7,COC(=O)c1cnn(-c2ccc(Cl)cc2)c1/C=N/NC(N)=S,5.8%
8,Cc1cc(=O)oc(C)c1C(=O)OCC(=O)c1ccc(Cl)c(Cl)c1,-32.3%
9,Cc1ccc(C(=O)Nc2cccc(C(=O)O)c2)cc1,73.3% (active)
10,c1coc(CNc2nc3ccccc3n2CCN2CCOCC2)c1,43.1% (active)
11,COC(=O)/C(N=Nc1cccc(C(F)(F)F)c1)=C(\C)O,1.3%
12,CC(=O)Nc1ccc(OCc2nnc(-c3ccc(Cl)cc3)o2)cc1,-27.9%
13,CCCn1c(N)c(Sc2ccccc2)c(=O)n(CCC)c1=O,17.2%
14,O=C(O)/C=C/c1ccccc1[N+](=O)[O-],2.2%
15,O=S(=O)(Nc1nnc(C(F)(F)F)s1)c1ccc(Cl)cc1,-6.4%
16,COc1ccc(NC(=O)CN2C(=O)NC(C)(c3ccccc3)C2=O)cc1Cl (stereo not given),-50.5%
17,COc1ccccc1-c1noc(-c2cc(OC)c(OC)c(OC)c2)n1,-24%
18,CC(C)Cc1nnc(NC(=O)CCC(=O)NC2CCCC2)s1,-20.3%
19,COc1ccc(-c2nnc3sc(C4CCCCC4)nn23)cc1OC,9.5%
20,CCC(C)[C@H](NC(=O)Nc1ccccc1F)C(=O)O (stereo not given in full),-12.6%
21,Cc1ccc(-c2nc(CN3CCCC(C(=O)N4CCOCC4)C3)c(C)o2)cc1 (stereo not given),-23.5%
22,COc1ccc(NC(=S)N2CCN(c3ccccn3)CC2)cc1,-4.7%
23,C=CCn1c(Sc2ncc([N+](=O)[O-])s2)n[nH]c1=O,30.1% (active)
24,Cc1ccc(C(=O)Nc2ccc(CC(=O)O)cc2)o1,-4.8%
25,CCOC(=O)c1c2c3c(cccc3[nH]c1=O)C(=O)c1ccccc1-2,-40.2%

row,Compound,inhibition
1,CCN(CC)CCOC(=O)c1ccc(NC(=O)c2ccc(Cl)c(S(=O)(=O)N3CCCCCC3)c2)cc1,13.1%
2,O=C(c1cccc(Oc2ccc([N+](=O)[O-])cc2Cl)c1)N1CCOCC1,-7.9%
3,O=S(=O)(O)c1nc2ccccc2n1Cc1ccccc1,82.8% (active)
4,COc1ccccc1NC(=S)NC(=O)C1CC1,-18.7%
5,O=C(O)c1ccc(COc2ccc3c(c2)CCC3)cc1,-2.9%
6,O=C(CSc1cccc2cccnc12)OCC(=O)c1ccccc1,-30.2%
7,COc1ccc(/C=C2\SC(=S)N(CCC(=O)N3CCCCC3)C2=O)cc1,13.7%
8,COc1ccc(CC(=O)N/N=C\c2cc(Br)c(O)c(Br)c2)cc1,17%
9,O=C(Nc1ccccc1)c1cnc2ccccc2n1,-56.8%
10,CCNC(=S)N(Cc1ccc2c(c1)OCO2)C1CC(=O)N(c2ccc(F)cc2)C1=O (stereo not given),-9.3%
11,Cc1cccc(N/C(=N/S(=O)(=O)c2ccccc2)c2ccccc2)n1,-38%
12,Cc1ccc(C(=O)N(Cc2cccnc2)Cc2cc3cc(C)ccc3n3nnnc23)cc1,52% (active)
13,Cc1ccc2nc(NC(=O)c3ccc(OCC4CCCO4)cc3)sc2c1 (stereo not given),3.2%
14,Cc1ccc(C(=O)NS(=O)(=O)c2ccc(C)cc2)cc1,-2.7%
15,O=[N+]([O-])c1ccc(-c2cnc3ccccc3n2)cc1,-42.9%
16,COc1ccc(-c2ncccc2OC(=O)C23CC4CC(CC(C4)C2)C3)cc1OC,-13.7%
17,COc1cccc(N2C(=O)N(c3ccccc3Cl)C3CS(=O)(=O)CC32)c1 (stereo not given),-14.5%
18,CCOC(=O)c1cnc(Nc2nc3ccccc3o2)nc1CN1CCN(C)CC1,-1.5%
19,Cc1ccc(S(=O)(=O)N(C)c2ccc(OC(=O)c3ccc(=O)[nH]c3)cc2)cc1,5.9%
20,CCCCN(C)C(=O)C1CCC(CNS(=O)(=O)c2ccc3c(c2)CC(C)N3C(C)=O)CC1 (stereo not given),-1.6%
21,CCc1ccc(NC(=O)CN2CCCN(S(=O)(=O)c3ccc(F)cc3)CC2)cc1,-21.6%
22,CCOCCCNC(=S)N1CCN(Cc2ccco2)CC1,57.4% (active)
23,COc1ccc2nc(-n3c(O)c(C4=c5ccccc5=NC4=O)[nH]c3=S)sc2c1,93% (active)
24,C/C(=N\NC(=O)c1ccc(COc2ccccc2)cc1)c1ccncc1,-26.5%
25,COc1ccc(OCc2cc(C(=O)N(C)Cc3nnc(C)o3)no2)c(Cl)c1,-5.8%
